Reference: the supplement of paper PMC12067093, “Discovery and optimisation of a covalent ligand for TRIM25 and its application to targeted protein ubiquitination” (Chemical Science, 2025)
About 21,000 targets were measured; listed, in parts, are those with the largest changes and a random draw of the rest.

Compound: Cc1cc(ccc1-c1ccccc1)C(=O)N1CCCN(CC1)C(=O)CCl [compound 10]
Assay: probe-labelled cysteine peptide fold change vs DMSO (competition) (log2 fold change); higher = less target engagement (more negative = stronger competition)
Conditions: THP-1, incubation time: 4 h
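Note: competitive profiling in live THP-1 cells: cysteine peptides tagged with an iodoacetamide desthiobiotin (IA-DTB) probe, intensity after compound treatment relative to DMSO-treated cells.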

Target	probe-labelled cysteine peptide fold change (10 µM)	probe-labelled cysteine peptide fold change (50 µM)
NUBP1_P53384_8_MEEVPHDCPGADSAQAGR (UniProt P53384)	1.37	1.35
PALD1_Q9ULE6_382_AITACAELHDLK (UniProt Q9ULE6)	-0.02	-0.092
NFX1_Q12986_295_STCDSENLAVINK (UniProt Q12986)	0.0638	-0.0574
P4HB_P07237_53_YLLVEFYAPWCGHCK (UniProt P07237)	-1.15	-1.6
P3H1_Q32P28_568_LDTPLYFSYSHLVCR (UniProt Q32P28)	-0.35	0.386
OAT_P04181_93_YFDFLSSYSAVNQGHCHPK (UniProt P04181)	0.0237	0.0378
PARK7_Q99497_53_DVVICPDASLEDAK (UniProt Q99497)	-0.432	0.291
PAK2_Q13177_352_ECLQALEFLHANQVIHR (UniProt Q13177)	0.441	0.0289
NT5C3B_Q969T7_73_IISEECR (UniProt Q969T7)	-0.00671	0.268
P4HB_P07237_397_KNVFVEFYAPWCGHCK (UniProt P07237)	-0.644	-2.76
NFKB1_P19838_61_YVCEGPSHGGLPGASSEK (UniProt P19838)	0.0894	-0.824
NRAS_P01111_51_KQVVIDGETCLLDILDTAGQEEYSAMRDQYMR<|>HRAS_P01112_51_KQVVIDGETCLLDILDTAGQEEYSAMRDQYMR (UniProt P01112+P01111)	-0.209	-0.642
NECTIN2_Q92692_238_ADGVTVTCK (UniProt Q92692)	-0.148	-0.394
NFS1_Q9Y697_353_HHYPGCINLSFAYVEGESLLMALK (UniProt Q9Y697)	0.466	0.42
PAICS_P22234_266_SESQCR (UniProt P22234)	0.613	1.39
PARP14_Q460N5_509_VTQHLCLK (UniProt Q460N5)	0.0914	0.48
NOL9_Q5SY16_637_TVNCLLVGAIAIPHCVLK (UniProt Q5SY16)	-0.0765	-0.381

Target	probe-labelled cysteine peptide fold change (10 µM)	probe-labelled cysteine peptide fold change (50 µM)
NUP205_Q92621_698_CEEYPLTR (UniProt Q92621)	0.0608	-0.00172
OSTC_Q9NRP0_14_VPFLVLECPNLK (UniProt Q9NRP0)	0.025	-0.0744
MYO9B_Q13459_1876_ITTCVEMLIK (UniProt Q13459)	0.0944	-0.0605
NOTCH2_Q04721_427_GADCTEDVDECAMANSNPCEHAGK (UniProt Q04721)	0.149	0.115
PALD1_Q9ULE6_65_VAPVVITYNCK (UniProt Q9ULE6)	0.106	-0.15
NACC2_Q96BF6_393_NTLANSCGTGIR<|>NACC1_Q96RE7_416_NTLANSCGTGIR (UniProt Q96RE7+Q96BF6)	-0.485	0.031
NR2F6_P10588_316_AIALFTPDACGLSDPAHVESLQEK (UniProt P10588)	-0.711	-1.1
P4HTM_Q9NXG6_156_PLLFEIPGFLTDEECR (UniProt Q9NXG6)	0.372	0.492
NIPSNAP3A_Q9UFN0_135_QESEITYLVPWCK (UniProt Q9UFN0)	0.151	0.389
MYO6_Q9UM54_790_RVNHWLTCSR (UniProt Q9UM54)	0.104	0.475
NT5DC1_Q5TFE4_139_YYFYDNYFDLPGALLCAR (UniProt Q5TFE4)	1.21	1.46
MYO6_Q9UM54_321_MCTAMK (UniProt Q9UM54)	0.00117	-0.218
NSDHL_Q15738_86_FFLGDLCSR (UniProt Q15738)	-0.104	0.0788
PA2G4_Q9UQ80_85_GIAFPTSISVNNCVCHFSPLK (UniProt Q9UQ80)	0.203	-0.024
NOP2_P46087_463_VLLDAPCSGTGVISK (UniProt P46087)	-0.0187	0.0458
NOMO3_P69849_565_ISIMHEDWCWK<|>NOMO1_Q15155_565_ISIMHEDWCWK<|>NOMO2_Q5JPE7_565_ISIMHEDWCWK (UniProt Q5JPE7+Q15155+P69849)	0.0786	0.28
NUMA1_Q14980_961_QFCSTQAALQAMER (UniProt Q14980)	-0.0783	-1.25
